# Reference: PubChem BioAssay (NCATS)
# Results filed as inconclusive are left out. Unmarked numbers belong to inactive results. Active and inactive are the calls of the source. Calls follow the shape of the dose curve; as a rule, active = well fitted cell-killing curve with a large enough effect; inconclusive = small, poorly fitted or top-dose-only effect; inactive = flat fitted curve, though single readings scatter.
# Experiment: Cell Viability - H-4-II-E (AID 543); also: nearly all actives have a fitted effect of over 35% in size
# Details: H-4-II-E rat hepatoma viability; series mostly up to 92.2 µM; activity change, negative = cytotoxic: at the top concentration
# Excerpt: NIH Chemical Genomics Center [NCGC]
# NIH Molecular Libraries Screening Centers Network [MLSCN]
# National Institutes of Environmental Health Sciences [NIEHS]
# National Toxicology Program [NTP]
# We have developed a 1536-well cell-based assay for quantitative high throughput screening (qHTS) against a number of cell lines to determine in vitro cytotoxicity of small molecules. This particular assay uses the H-4-II-E cell line which is derived from rat hepatoma.
# NCGC Assay Protocol Summary:
# The CellTiter-Glo luminescent cell viability assay (Promega) is a homogeneous method to measure the number of viable cells in culture. The end point readout of this assay is based on quantitation of intracellular ATP, an indicator of metabolic activity, using the luciferase reaction. Luciferase catalyzes the oxidation of beetle Luciferin to oxyluciferin and light in the presence of ATP. The luminescent signal is proportional to amount of ATP present.
# Using the CellTiter-Glo luminescent cell viability assay, the amount of cellular ATP was measured in the H-4-II-E cell line with complete culture medium following compound treatment for 40 hours. The assay was performed in opaque white Kalypsys 1536-well plates. In the screen, tamoxifen and doxorubicin were used as positive controls. Library compounds were measured for their ability to cause acute toxicity in the cell line, as reflected by a decrease in intracellular ATP levels, in a concentration-dependent manner. […] AC50 values were determined from concentration-response data modeled with the standard Hill equation.
# qHTS protocol fo CellTiter Glo H-4-II-E cellular assay
# [Step] [Parameter] [Value] [Description]
# 1. Reagent; 5 uL; 1500 H-4-II-E cells/well
# 2. Time; 5 hr; 37 °C incubation
# 4. Controls; 23 nL; Tamoxifen 0.34 uM to 100 uM & Doxorubicin 0.02 nM to 100 uM
# 5. Time; 40 hr; 37 °C incubation
# 6. Reagent; 5 uL; CellTiter Glo reagent
# 7. Time; 20 min; Room Temperature
# 8. Detection; Luminescence; Viewlux plate reader
# Keywords: cell viability, cytotoxicity, H-4-II-E cell line, luminescence, NTPHTS, NTPHTS_NCGC, NIEHS, EPA, DSSTox, MLSMR, MLSCN, NIH Roadmap, qHTS, NCGC
# % is scaled to controls: 0 for no effect and ±100 for the full control effect; potency is read from the fitted curve at half-maximal effect.
SMILES,"activity change, negative = cytotoxic [%]",Potency
C1CCCNCC1,-3.34,
Nc1cc(C(=O)O)c(O)c(S(=O)(=O)O)c1,-0.376,
CC(=O)c1ccc(Cl)c(Cl)c1Cl,3.95,
C=C(C#N)C(=O)OCC,-11.2,
CCCCCCCC/C=C\CCCCCCCC(=O)N(CCO)CCO,,39.8 µM (active)
CC(=O)OC1CC(C)OC(C)O1 (stereo not given),-1.42,
COc1ccc([N+](=O)[O-])cc1N,-7.45,
Oc1ccc2c(c1)OCO2,-9.84,
O=C(O)/C=C/c1ccc(/C=C/C(=O)O)cc1,-6.6,
COc1cc(-c2ccc(N=C=O)c(OC)c2)ccc1N=C=O,-16.4,
C=C1CC[C@H](O)C/C1=C/C=C1\CCC[C@]2(C)[C@@H]([C@H](C)CCCC(C)C)CC[C@@H]12,,39.8 µM (active)
Brc1cc(Oc2cc(Br)c(Br)c(Br)c2Br)c(Br)c(Br)c1Br,-28.1,
C[Si](C)(C)Cl,-2.86,
OCC(CO)(CBr)CBr,-18.2,
O=C(O)c1cc(N=Nc2ccc([N+](=O)[O-])cc2)ccc1O,-29.4,
C=Cc1cccc(C)c1,-4.57,
CCCCOC(=O)COc1ccc(Cl)cc1Cl,-1.12,
COc1ccc(C)cc1N,-2.2,
CCOc1ccc2nc(N)sc2c1,-14.2,
Brc1cc(Br)c(Oc2cc(Br)c(Br)cc2Br)cc1Br,-26.6,

SMILES,"activity change, negative = cytotoxic [%]",Potency
N=C1C=CC(=C(c2ccc(N)cc2)c2ccc(N)cc2)C=C1,,31.6 µM (active)
Oc1cc(Cl)cc(Cl)c1Cl,-21.6,
O=C(OCC1CO1)C1CCCCC1C(=O)OCC1CO1 (stereo not given),,50.1 µM (active)
Oc1c(Cl)cc(Cl)c(Cl)c1Cl,-23.2,
Cc1cccnc1,-8.5,
Cc1ccc(S(N)(=O)=O)cc1,-5.19,
O=[N+]([O-])c1ccccc1Nc1ccccc1,-7.09,
CC(=O)OC(C(=O)c1ccccc1)c1ccccc1 (stereo not given),-8.13,
CCOC(=O)C1OC1c1ccccc1 (stereo not given),-3.8,
C/C(Cl)=C/CCl,-16.5,
O=[N+]([O-])c1cccc(I)c1,-3.61,
OCC(CBr)(CBr)CBr,-15.3,
NC(=O)Nc1nc2ccccc2[nH]1,-21,
Nc1ccccc1O,-27.9,
CCCC(=O)OC(=O)CCC,0.643,
c1ccc(SCCSc2ccccc2)cc1,-8.75,
CCCCCCCCOc1ccc(C(=O)O)cc1,-7.68,
C=CC1CO1 (stereo not given),-4.32,
CCc1ccc(C(c2ccc(CC)cc2)C(Cl)Cl)cc1,-26.6,
C=CC(=O)CC,-3.32,
